hcDAF12 agonist: H. contortus DAF-12 nuclear receptor activators, primary screen, cell-based, luminescence, HEK293, lit1-tk-luc reporter; HEK293 hcDAF-12 lit1-tk-luc reporter; 0% DMSO, 100% Δ7-dafachronic acid; activation, % at 6.8 µM; 370,000 tested, 1.4% active; AID 652067, 2013;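 active = activation above the mean of all tested compounds plus 3 SD, cut at about 5.5% in these data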
ssDAF-12 act: S. stercoralis DAF-12 nuclear receptor activators, primary screen, cell-based, luminescence, HEK293, GRIP1 co-expression, lit1-tk-luc. HEK293 ssDAF-12/GRIP1 lit1-tk-luc reporter; % of 3 µM dafachronic acid response. activation, % at 6.8 µM. 370,000 tested, 1% active. AID 652126, 2013;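 active = activation above the mean over all tested compounds plus 3 SD, cut at about 0.9% in these data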
DAX1 inh-1: DAX1 (NR0B1) inhibitors on StAR promoter, primary screen, cell-based, luminescence, SF-1 (NR5A1), full-length DAX-1; HEK293T StAR-luciferase reporter, SF-1/DAX-1 repression relief; inhibition, % at 6.8 µM; 370,000 tested, 1.1% active; AID 652010, 2013;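 active = inhibition above the mean over all tested compounds plus 3 SD, cut at about 3.6% in these data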;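 note: higher inhibition means more luminescence from relief of DAX-1 repression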
DAX1 inh-2: DAX1 (NR0B1) inhibitors, primary screen, cell-based, HEK293, Gal4-DAX1, luciferase luminescence; AID 504766, 2011; 340,000 tested, 0.99% active; inhibition, % at 6.75 µM; Nuclear receptor subfamily 0 group B member 1 (Homo sapiens), P51843; HEK293 Gal4-DAX1 luciferase reporter;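 active = inhibition above the mean over all tested compounds plus 3 SD, cut at about 4.2% in these data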;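 note: inhibition shows as a rise in luminescence from relieved DAX1 repression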
Target sequence (P51843 207-470 limits assumed): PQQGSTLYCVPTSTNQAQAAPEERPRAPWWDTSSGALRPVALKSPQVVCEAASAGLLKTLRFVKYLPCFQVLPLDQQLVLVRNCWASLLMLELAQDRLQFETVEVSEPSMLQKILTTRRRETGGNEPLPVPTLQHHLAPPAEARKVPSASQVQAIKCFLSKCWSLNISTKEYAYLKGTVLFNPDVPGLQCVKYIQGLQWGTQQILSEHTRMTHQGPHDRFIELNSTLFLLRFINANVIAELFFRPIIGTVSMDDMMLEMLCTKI
hgDAF-12 ag: H. glycines DAF-12 receptor agonists, primary screen, cell-based, luminescence, HEK293, GAL4 fusion, UAS-luciferase | activation, % at 6.8 µM | HEK293 GAL4-hgDAF12 UAS-luciferase reporter, agonist luminescence; normalized to butyrate control | AID 687014, 2013 | 370,000 tested, 1.8% active;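 active = activation above a cutoff set at the mean of all screened compounds plus 3 SD, cut at about 10% in these data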
Numbers stand for hits; - = inactive; . = no result given. Only some compounds are listed: those with a hit (about 4.1% of all), similar ones and a draw of the others.

SMILES | hcDAF12 agonist | ssDAF-12 act | DAX1 inh-1 | DAX1 inh-2 | hgDAF-12 ag
CCOc1ccc(NC(=O)CN2C(=O)C3CCCN3C2=O)cc1 (configuration not stated) | - | - | - | 4.7 | -
CC(=O)Nc1ccc(NC(=O)CSc2nnc(-c3cccs3)o2)cc1 | - | - | - | . | -
Cc1ccc2sc(NNC(=O)c3cc(=O)c4ccccc4o3)nc2c1C | - | - | - | - | -
O=C(Nc1ccc(-n2cnnn2)cc1)c1cn2ccccc2n1 | . | . | . | - | .
Cc1nc(NC(=S)NC(=O)COc2ccccc2Cl)ccc1Br | - | 0.9 | - | - | -
COc1ccc(-c2nc3c4ccccc4ccn3c2C=O)cc1 | - | - | - | - | -
CC(=O)Nc1ccc(S(=O)(=O)N2CCCC(C(=O)N3CCN(c4ccccc4)CC3)C2)cc1 (configuration not stated) | - | - | - | - | -
CCOc1ccccc1N1CCN(C(=O)c2ccccc2OCc2c(C)noc2C)CC1 | - | - | - | - | -
COc1ccc(OC)c(S(=O)(=O)N2CCCCC2C(=O)N2CCN(Cc3ccc(F)cc3)CC2)c1 (configuration not stated) | - | - | - | . | -
CCN(C(=O)C(C)Cl)c1ccccc1 (configuration not stated) | - | - | - | - | -
Cc1cccc(Cc2nnc(CCC(=O)N3CCCCC3c3nccs3)o2)c1 (configuration not stated) | - | - | - | - | -
C/C(=C\C(=O)Nc1nccs1)c1ccccc1 | - | - | - | - | 12
O=C1CCC[C@H]2C[C@H](NCc3ccccc3Cl)CC[C@]23CCCN13 | - | - | . | . | -
CC(C)(C)OC(=O)NCc1cc(F)ccc1/C=C/S(=O)(=O)NC1CCCC1 | - | - | - | . | -
O=C(Nc1ccccc1O)c1ccc2c(c1)C(=O)N(N1C(=O)c3ccccc3C1=O)C2=O | 5.9 | 1.3 | - | - | -
O=C(Nc1cccc(Cl)c1)Nc1cccc(Cl)c1 | - | - | - | - | -
O=C1NC(=Nc2ccccc2)S/C1=C\c1cccs1 | - | 1.4 | - | - | -
C[C@@H]1COc2cccc(N(C)CCO)c2S(=O)(=O)N1 | - | - | - | . | -
COC(=O)c1ccc(C(=O)NC(=S)Nc2nc3c(s2)CCCC3)cc1 | 6.2 | - | - | - | -
Cc1noc(NS(=O)(=O)c2ccc(N/C=C\C(=O)c3cccs3)cc2)c1C | - | - | - | - | -
CCCc1cc(C(=O)Nc2ccc(CC)cc2)no1 | - | - | - | - | 11
FC(F)Oc1ccc(C2N=C(c3ccccc3)NO2)cc1 (configuration not stated) | - | - | - | - | 13
c1ccc2sc(-c3ccncc3)nc2c1 | - | - | - | - | -
O=C(NCCc1ccc([N+](=O)[O-])cc1)c1ccccc1 | - | - | - | - | -
CN(C)c1cccc(-c2nnc(SCCCC#N)o2)c1 | - | - | - | - | 10.9
SMILES | hcDAF12 agonist | ssDAF-12 act | DAX1 inh-1 | DAX1 inh-2 | hgDAF-12 ag
COc1ccc(-c2cc(=O)oc3c(C)c(OCc4nn[nH]n4)ccc23)cc1 | - | - | - | 7.3 | -
Cc1cccc(OCCNC(=O)c2cncc(Br)c2)c1 | - | 3.3 | - | - | -
Cc1ccc(CNC(=O)CCS(=O)(=O)c2cc3c(cc2Br)CCN3C(=O)C2CC2)o1 | - | - | - | . | -
C#CCNC(=O)C[C@H]1C[C@@]2(C(=O)OC)C(=C[C@H](C(C)(C)C)O[C@@H]2C)N(Cc2ccco2)C1=O | - | - | - | . | -
Cc1cc(S(=O)(=O)Nc2c(C(=O)O)[nH]c3ccccc23)ccc1F | - | 1.1 | - | - | -
Cc1c(C#N)c(N=CN(C)C)c(C(=O)c2ccccc2)n1-c1ccccc1 | - | - | - | - | -
CCc1ccc(-c2csc(-c3c[nH]c4ccccc34)n2)cc1 | 6.2 | - | - | - | -
O=C(CC1CC1)Nc1ccc2c(c1)[C@H]1C[C@H](CC(=O)N3CCc4ccccc4C3)O[C@@H](CO)[C@H]1O2 | - | - | - | - | -
O=C(Nc1ccc(Cl)c(Cl)c1)c1cccnc1 | - | - | - | 6.3 | -
CN(C(=O)c1ccco1)c1nc(-c2ccc(F)cc2)cs1 | - | - | - | 5.2 | -
O=C(Nc1nccs1)c1ccc2sc([C@H]3C[C@H](O)[C@@H](CO)O3)nc2c1 | - | - | - | . | -
O=C(NC1CCCC1)C1CCN(C(=O)c2ccc(Cl)cc2)CC1 | - | - | - | - | -
CN(C)C(=S)N=c1ssc(=S)n1Cc1cccnc1 | - | - | - | - | -
CCOC(=O)N1CCC(=NNc2nc3ccccc3s2)CC1 | 5.8 | - | - | - | -
CCC(C)Sc1nc2c([nH]c3ccccc32)c(=O)n1C (configuration not stated) | - | 3.1 | - | - | -
O=C(CSc1nnc(-c2cccnc2)n1-c1ccc(Cl)cc1)c1ccc(F)cc1 | - | - | - | . | -
CC(C)Cc1cc(C(=O)Nc2ccc(F)cc2F)no1 | - | - | 3.9 | - | 12
CC1CCCCC12NC(=O)N(CC(=O)N1CCc3ccccc31)C2=O (configuration not stated) | 5.8 | - | - | - | -
Oc1c(/C=N/c2ccccn2)sc2ccccc12 | - | - | - | 4.7 | -
c1ccc2c(c1)oc1c(Nc3ccc4c(c3)OCO4)ncnc12 | - | - | - | - | 12
O=C(CSc1nnc(-c2cccnc2)n1-c1ccccc1)Nc1ccccc1 | - | - | - | - | 11.6
CC(C)N1Cc2nnn(Cc3ccc(F)cc3)c2-c2cc(F)ccc2S1(=O)=O | - | - | - | . | -
O=C(Nc1ccc(F)cc1)OC1CC2CC1[C@H]1CCCCN1C2 (some centres not stated) | - | - | - | . | -
CCN(CCc1ccccc1)c1ccc2c(c1)C1CC2CCN1C(=O)OCc1ccccc1 (configuration not stated) | - | 1.6 | - | - | -
Cc1nc2ccc(NC(=O)c3ccc([N+](=O)[O-])cc3)cc2[nH]1 | - | - | - | - | -
COc1cc(C)ccc1OCc1cc(C(=O)NC(C)Cn2cncn2)no1 (configuration not stated) | - | - | - | - | 11
C[C@@H]1NC(=O)[C@H]2C[C@@]3(c4ccccc4)c4ccccc4N[C@H]3N2C1=O | - | - | - | . | -
